# According to the supplement of paper PMC4022240:
# ± gives the standard deviation.
# T1: HaloTag-ATRX ADD domain (163-292)
# T1 chain: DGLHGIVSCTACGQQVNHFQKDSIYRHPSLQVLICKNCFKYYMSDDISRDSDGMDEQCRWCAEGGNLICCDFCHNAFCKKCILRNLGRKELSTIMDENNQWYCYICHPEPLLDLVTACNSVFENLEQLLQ
# Key:
# Test in all cases: peptide microarray binding signal (635 nm), min-max normalized on array (fraction of array maximum); higher = stronger binding
# Settings in all cases: peptide region: H4 8-19
# [1] = biological target: T1, HaloTag-ATRX ADD domain (163-292)
# Outline: (§1)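 Triplicate spots of histone 13-mer peptide–cellulose conjugates with a Cy3 tracer were printed on nitrocellulose and probed for 1 h at 4°C with biotin-labelled HaloTag reader fusions (10 nM to 1 μM) plus streptavidin-Alexa Fluor 647 or rabbit histone antibodies (1:10,000 to 1:2,000) plus anti-rabbit Alexa 647. An Axon GenePix 4000B read the 635 nm channel. Binding signal is the spot-triplicate mean intensity after min-max scaling within each library.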
# [2] = biological target: HaloTag-ING2 PHD (mouse Ing2 200-280)
# Outline: as §1
# [3] = biological target: anti-H3K4me3 antibody ab8580
# Outline: as §1
# [4] = biological target: anti-H3K9me3 antibody ab8898
# Outline: as §1
# [5] = peptide modifications: H4K8ac H4K16ac, binder concentration: 1:2,000 dilution
# [6] = peptide modifications: H4K8ac H4K16ac, binder concentration: 1:10,000 dilution
# [7] = peptide modifications: H4K8ac, binder concentration: 1:2,000 dilution
# [8] = peptide modifications: H4K8ac, binder concentration: 1:10,000 dilution
# [9] = peptide modifications: H4K12ac H4K16ac, binder concentration: 1:2,000 dilution
# [10] = peptide modifications: H4K12ac H4K16ac, binder concentration: 1:10,000 dilution
# [11] = peptide modifications: H4K12ac, binder concentration: 1:2,000 dilution
# [12] = peptide modifications: H4K12ac, binder concentration: 1:10,000 dilution
# [13] = peptide modifications: H4K16ac H4R17cit, binder concentration: 1:2,000 dilution
# [14] = peptide modifications: H4K16ac H4R17me1, binder concentration: 1:2,000 dilution
# [15] = peptide modifications: H4K16ac H4R17me2a, binder concentration: 1:2,000 dilution
# [16] = peptide modifications: H4K16ac H4R17me2s, binder concentration: 1:2,000 dilution
# [17] = peptide modifications: H4K16ac, binder concentration: 1:2,000 dilution
# [18] = peptide modifications: H4K16ac, binder concentration: 1:10,000 dilution
# [19] = peptide modifications: H4R17cit, binder concentration: 1:2,000 dilution
# [20] = peptide modifications: H4R17cit, binder concentration: 1:10,000 dilution
# [21] = peptide modifications: H4R17me1, binder concentration: 1:2,000 dilution
# [22] = peptide modifications: H4R17me1, binder concentration: 1:10,000 dilution
# [23] = peptide modifications: H4R17me2a, binder concentration: 1:2,000 dilution
# [24] = peptide modifications: H4R17me2a, binder concentration: 1:10,000 dilution
binder,measurement,setting,value
KGLGKGGAKRHRK [H4 8-19 Kac G L G K G G A Kac R H R K],peptide microarray binding signal,"[1]; peptide modifications: H4K8ac H4K16ac, binder concentration: 50 nM",0.000439 ± 1.5e-05
same,peptide microarray binding signal,"[1]; peptide modifications: H4K8ac H4K16ac, binder concentration: 500 nM",9.52e-05 ± 1e-06
same,peptide microarray binding signal,"[2]; peptide modifications: H4K8ac H4K16ac, binder concentration: 10 nM",0.0043 ± 0.0012
same,peptide microarray binding signal,"[2]; peptide modifications: H4K8ac H4K16ac, binder concentration: 100 nM",0.000283
same,peptide microarray binding signal,[3]; [5],0.000113
same,peptide microarray binding signal,[3]; [6],0.00143 ± 0.00034
same,peptide microarray binding signal,[4]; [5],4.53e-05
same,peptide microarray binding signal,[4]; [6],5.77e-05 ± 6.6e-07
KGLGKGGAKRHRK [H4 8-19 Kac G L G K G G A K R H R K],peptide microarray binding signal,"[1]; peptide modifications: H4K8ac, binder concentration: 50 nM",0.00652 ± 0.00063
same,peptide microarray binding signal,"[1]; peptide modifications: H4K8ac, binder concentration: 500 nM",0.0191 ± 0.0048
same,peptide microarray binding signal,"[2]; peptide modifications: H4K8ac, binder concentration: 10 nM",0.004 ± 0.00025
same,peptide microarray binding signal,"[2]; peptide modifications: H4K8ac, binder concentration: 100 nM",0.0126 ± 0.0039
same,peptide microarray binding signal,[3]; [7],0.000849 ± 0.00016
same,peptide microarray binding signal,[3]; [8],0.001712 ± 1.6e-05
same,peptide microarray binding signal,[4]; [7],0.000876 ± 7e-05
same,peptide microarray binding signal,[4]; [8],0.00121 ± 2.4e-05
KGLGKGGAKRHRK [H4 8-19 K G L G Kac G G A Kac R H R K],peptide microarray binding signal,"[1]; peptide modifications: H4K12ac H4K16ac, binder concentration: 50 nM",0.000188 ± 6.2e-06
same,peptide microarray binding signal,"[1]; peptide modifications: H4K12ac H4K16ac, binder concentration: 500 nM",0.000333 ± 1.3e-05
same,peptide microarray binding signal,"[2]; peptide modifications: H4K12ac H4K16ac, binder concentration: 10 nM",0.00215 ± 0.00035
same,peptide microarray binding signal,"[2]; peptide modifications: H4K12ac H4K16ac, binder concentration: 100 nM",0.000142 ± 1.7e-06
same,peptide microarray binding signal,[3]; [9],0
same,peptide microarray binding signal,[3]; [10],5.71e-05
same,peptide microarray binding signal,[4]; [9],0
same,peptide microarray binding signal,[4]; [10],0
KGLGKGGAKRHRK [H4 8-19 K G L G Kac G G A K R H R K],peptide microarray binding signal,"[1]; peptide modifications: H4K12ac, binder concentration: 50 nM",0.00743 ± 0.00047
same,peptide microarray binding signal,"[1]; peptide modifications: H4K12ac, binder concentration: 500 nM",0.0289 ± 0.0017
same,peptide microarray binding signal,"[2]; peptide modifications: H4K12ac, binder concentration: 10 nM",0.00352 ± 0.00036
same,peptide microarray binding signal,"[2]; peptide modifications: H4K12ac, binder concentration: 100 nM",0.0073 ± 0.00023
same,peptide microarray binding signal,[3]; [11],0.000189 ± 2e-06
same,peptide microarray binding signal,[3]; [12],0.00302 ± 6.8e-05
same,peptide microarray binding signal,[4]; [11],0.0031 ± 4e-05
same,peptide microarray binding signal,[4]; [12],0.00283 ± 0.00018
KGLGKGGAKRHRK [H4 8-19 K G L G K G G A Kac Rcit H R K],peptide microarray binding signal,"[1]; peptide modifications: H4K16ac H4R17cit, binder concentration: 500 nM",0.000476 ± 1.3e-05
same,peptide microarray binding signal,"[2]; peptide modifications: H4K16ac H4R17cit, binder concentration: 100 nM",7.09e-05 ± 1.5e-06
same,peptide microarray binding signal,[3]; [13],3.78e-05 ± 4.3e-07
same,peptide microarray binding signal,[4]; [13],0
KGLGKGGAKRHRK [H4 8-19 K G L G K G G A Kac Rme H R K],peptide microarray binding signal,"[1]; peptide modifications: H4K16ac H4R17me1, binder concentration: 500 nM",0.000143 ± 2.7e-06
same,peptide microarray binding signal,"[2]; peptide modifications: H4K16ac H4R17me1, binder concentration: 100 nM",0.000425 ± 4.9e-06
same,peptide microarray binding signal,[3]; [14],7.55e-05 ± 8.5e-07
same,peptide microarray binding signal,[4]; [14],3.02e-05 ± 3.4e-07
KGLGKGGAKRHRK [H4 8-19 K G L G K G G A Kac Rme2a H R K],peptide microarray binding signal,"[1]; peptide modifications: H4K16ac H4R17me2a, binder concentration: 500 nM",0
same,peptide microarray binding signal,"[2]; peptide modifications: H4K16ac H4R17me2a, binder concentration: 100 nM",0.000283
same,peptide microarray binding signal,[3]; [15],1.89e-05 ± 2.2e-07
same,peptide microarray binding signal,[4]; [15],1.51e-05 ± 1.7e-07
KGLGKGGAKRHRK [H4 8-19 K G L G K G G A Kac Rme2s H R K],peptide microarray binding signal,"[1]; peptide modifications: H4K16ac H4R17me2s, binder concentration: 500 nM",0.000286 ± 1.8e-05
same,peptide microarray binding signal,"[2]; peptide modifications: H4K16ac H4R17me2s, binder concentration: 100 nM",0.000283 ± 5.7e-06
same,peptide microarray binding signal,[3]; [16],5.66e-05
same,peptide microarray binding signal,[4]; [16],1.51e-05 ± 1.7e-07
KGLGKGGAKRHRK [H4 8-19 K G L G K G G A Kac R H R K],peptide microarray binding signal,"[1]; peptide modifications: H4K16ac, binder concentration: 50 nM",0.00483 ± 0.00015
same,peptide microarray binding signal,"[1]; peptide modifications: H4K16ac, binder concentration: 500 nM",0.0126 ± 0.00055
same,peptide microarray binding signal,"[2]; peptide modifications: H4K16ac, binder concentration: 10 nM",0.00388 ± 8.9e-05
same,peptide microarray binding signal,"[2]; peptide modifications: H4K16ac, binder concentration: 100 nM",0.0106 ± 0.0026
same,peptide microarray binding signal,[3]; [17],0.00238 ± 0.00047
same,peptide microarray binding signal,[3]; [18],0.002 ± 4.9e-05
same,peptide microarray binding signal,[4]; [17],0.00181 ± 6e-05
same,peptide microarray binding signal,[4]; [18],0.00127 ± 3.4e-05
KGLGKGGAKRHRK [H4 8-19 K G L G K G G A K Rcit H R K],peptide microarray binding signal,"[1]; peptide modifications: H4R17cit, binder concentration: 50 nM",0.0003448 ± 3.2e-06
same,peptide microarray binding signal,"[1]; peptide modifications: H4R17cit, binder concentration: 500 nM",0.000381 ± 4e-06
same,peptide microarray binding signal,"[2]; peptide modifications: H4R17cit, binder concentration: 10 nM",0.00191 ± 4e-05
same,peptide microarray binding signal,"[2]; peptide modifications: H4R17cit, binder concentration: 100 nM",0.000354 ± 4.1e-06
same,peptide microarray binding signal,[3]; [19],7.55e-05 ± 8.5e-07
same,peptide microarray binding signal,[3]; [20],0.000685 ± 1.5e-05
same,peptide microarray binding signal,[4]; [19],3.02e-05 ± 3.4e-07
same,peptide microarray binding signal,[4]; [20],0
KGLGKGGAKRHRK [H4 8-19 K G L G K G G A K Rme H R K],peptide microarray binding signal,"[1]; peptide modifications: H4R17me1, binder concentration: 50 nM",0.00987 ± 0.0027
same,peptide microarray binding signal,"[1]; peptide modifications: H4R17me1, binder concentration: 500 nM",0.016 ± 0.0014
same,peptide microarray binding signal,"[2]; peptide modifications: H4R17me1, binder concentration: 10 nM",0.00352 ± 6.8e-05
same,peptide microarray binding signal,"[2]; peptide modifications: H4R17me1, binder concentration: 100 nM",0.00865 ± 0.00034
same,peptide microarray binding signal,[3]; [21],0.00119 ± 0.0002
same,peptide microarray binding signal,[3]; [22],0.00148 ± 8e-05
same,peptide microarray binding signal,[4]; [21],0.00112 ± 4.3e-05
same,peptide microarray binding signal,[4]; [22],0.00138 ± 1.4e-05
KGLGKGGAKRHRK [H4 8-19 K G L G K G G A K Rme2a H R K],peptide microarray binding signal,"[1]; peptide modifications: H4R17me2a, binder concentration: 50 nM",0.00395 ± 0.00035
same,peptide microarray binding signal,"[1]; peptide modifications: H4R17me2a, binder concentration: 500 nM",0.00957 ± 0.00096
same,peptide microarray binding signal,"[2]; peptide modifications: H4R17me2a, binder concentration: 10 nM",0.00358 ± 3.8e-05
same,peptide microarray binding signal,"[2]; peptide modifications: H4R17me2a, binder concentration: 100 nM",0.0085 ± 0.00064
same,peptide microarray binding signal,[3]; [23],0.00051 ± 1.5e-05
same,peptide microarray binding signal,[3]; [24],0.000913 ± 1.6e-05
same,peptide microarray binding signal,[4]; [23],0.000483 ± 1.7e-05
same,peptide microarray binding signal,[4]; [24],0.00208 ± 0.00045
